Measurements published in PMC7862700, “An all-to-all approach to the identification of sequence-specific readers for epigenetic DNA modifications on cytosine”.

Assays:
Test in all cases: DAPPL (digital affinity profiling via proximity ligation, sequencing); 10 mM Tris-HCl pH 7.5, 50 mM NaCl, 1 mM DTT, 4% glycerol, room temperature, 30 min; GST-TFs on glutathione beads, 16-mer random dsDNA library, 0.1% formaldehyde crosslink after washing; high values mean tight binding
FLI1 = molecular target: T1, FLI1 (Homo sapiens, UniProt Q01543 1-452); details: protein: recombinant; tags: N-terminal GST; dsDNA, one strand shown
T1 sequence: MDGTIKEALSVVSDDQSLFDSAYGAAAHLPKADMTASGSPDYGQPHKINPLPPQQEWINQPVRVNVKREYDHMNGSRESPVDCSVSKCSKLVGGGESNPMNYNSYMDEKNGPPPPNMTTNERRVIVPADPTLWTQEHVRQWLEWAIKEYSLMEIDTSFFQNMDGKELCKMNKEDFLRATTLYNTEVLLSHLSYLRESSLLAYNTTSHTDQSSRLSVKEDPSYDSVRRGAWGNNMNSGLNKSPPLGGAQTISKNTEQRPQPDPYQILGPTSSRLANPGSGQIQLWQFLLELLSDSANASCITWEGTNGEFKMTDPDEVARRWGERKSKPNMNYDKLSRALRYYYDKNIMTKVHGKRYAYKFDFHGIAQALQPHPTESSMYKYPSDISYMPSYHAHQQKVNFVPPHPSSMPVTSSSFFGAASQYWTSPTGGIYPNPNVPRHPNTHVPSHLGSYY
Procedure, shortened: (§1)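 Pools of DNA-barcoded human transcription factors, expressed in yeast as GST fusions on glutathione beads and combined with a tag-only sample, were incubated with 200 nmole of a 16-mer random double-stranded DNA library. Incubation took 30 min at room temperature in Tris/NaCl/DTT/glycerol buffer and was followed by washing, 0.1% formaldehyde crosslinking, proximity ligation (BsaI/T4 ligase, 1 h, 37 °C), PCR amplification and sequencing on an Illumina NextSeq500. Binding signal is the ratio of a hexamer's read frequency for a factor to its frequency for the tag-only sample.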

ELK1 = molecular target: T2, ELK1 (Homo sapiens, UniProt P19419 1-428); details: protein: recombinant; tags: N-terminal GST; dsDNA, one strand shown
T2 sequence: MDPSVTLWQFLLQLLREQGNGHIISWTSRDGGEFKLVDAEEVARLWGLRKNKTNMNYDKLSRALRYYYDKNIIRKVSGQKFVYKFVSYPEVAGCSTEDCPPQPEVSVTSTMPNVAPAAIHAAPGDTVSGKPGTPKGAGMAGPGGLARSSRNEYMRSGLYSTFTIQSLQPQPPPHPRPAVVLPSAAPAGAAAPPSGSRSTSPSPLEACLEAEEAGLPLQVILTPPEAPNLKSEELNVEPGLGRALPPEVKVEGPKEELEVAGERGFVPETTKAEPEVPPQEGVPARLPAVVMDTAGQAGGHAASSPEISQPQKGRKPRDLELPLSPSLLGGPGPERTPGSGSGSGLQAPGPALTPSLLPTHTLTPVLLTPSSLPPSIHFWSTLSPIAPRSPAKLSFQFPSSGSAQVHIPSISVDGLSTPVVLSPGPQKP
Procedure, shortened: as §1

GABPA = molecular target: T3, GABPA (Homo sapiens, UniProt Q06546 1-454); details: protein: recombinant; tags: N-terminal GST; dsDNA, one strand shown
T3 sequence: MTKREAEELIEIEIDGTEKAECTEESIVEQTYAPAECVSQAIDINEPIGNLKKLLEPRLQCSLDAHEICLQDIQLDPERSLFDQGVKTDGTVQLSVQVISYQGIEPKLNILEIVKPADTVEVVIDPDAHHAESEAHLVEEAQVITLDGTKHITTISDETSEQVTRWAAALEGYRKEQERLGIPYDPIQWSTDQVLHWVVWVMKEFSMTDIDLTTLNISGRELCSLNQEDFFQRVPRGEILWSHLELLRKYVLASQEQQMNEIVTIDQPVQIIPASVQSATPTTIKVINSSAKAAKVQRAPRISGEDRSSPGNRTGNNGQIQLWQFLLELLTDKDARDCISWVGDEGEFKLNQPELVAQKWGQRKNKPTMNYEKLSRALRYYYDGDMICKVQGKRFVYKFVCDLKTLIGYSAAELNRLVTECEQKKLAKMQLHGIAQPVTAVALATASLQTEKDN
Procedure, shortened: as §1

ERG = molecular target: T4, ERG (Homo sapiens, UniProt P11308 1-479); details: protein: recombinant; tags: N-terminal GST; dsDNA, one strand shown
T4 sequence: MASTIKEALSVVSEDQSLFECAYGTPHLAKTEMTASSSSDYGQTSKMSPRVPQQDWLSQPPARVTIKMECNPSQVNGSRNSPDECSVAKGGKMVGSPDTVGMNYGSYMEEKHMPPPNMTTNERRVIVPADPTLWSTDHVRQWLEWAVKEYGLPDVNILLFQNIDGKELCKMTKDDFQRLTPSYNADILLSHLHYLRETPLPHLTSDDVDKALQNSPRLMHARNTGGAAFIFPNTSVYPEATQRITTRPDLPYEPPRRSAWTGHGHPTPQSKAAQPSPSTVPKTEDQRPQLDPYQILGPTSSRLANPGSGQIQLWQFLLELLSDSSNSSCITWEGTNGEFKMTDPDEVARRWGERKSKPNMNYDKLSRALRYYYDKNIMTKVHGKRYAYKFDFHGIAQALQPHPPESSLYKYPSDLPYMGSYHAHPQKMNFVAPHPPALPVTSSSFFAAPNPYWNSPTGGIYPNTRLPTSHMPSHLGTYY
Procedure, shortened: as §1

ELF1 = ELF1 (Homo sapiens, UniProt P32519 1-619); details: protein: recombinant; tags: N-terminal GST; dsDNA, one strand shown
Procedure, shortened: as §1

EHF = molecular target: T5, EHF (Homo sapiens, UniProt Q9NZC4 1-300); details: protein: recombinant; tags: N-terminal GST; dsDNA, one strand shown
T5 sequence: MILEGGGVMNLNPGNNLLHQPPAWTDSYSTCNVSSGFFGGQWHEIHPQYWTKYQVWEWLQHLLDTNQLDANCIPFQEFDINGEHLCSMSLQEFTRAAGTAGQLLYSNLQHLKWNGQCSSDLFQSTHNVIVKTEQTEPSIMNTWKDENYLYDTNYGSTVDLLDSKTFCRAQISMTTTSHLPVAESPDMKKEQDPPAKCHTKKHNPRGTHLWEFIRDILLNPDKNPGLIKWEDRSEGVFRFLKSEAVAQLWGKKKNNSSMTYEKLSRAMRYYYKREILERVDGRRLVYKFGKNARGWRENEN
Procedure, shortened: as §1

SPI1 = SPI1 (Homo sapiens, UniProt P17947 1-270); details: protein: recombinant; tags: N-terminal GST; dsDNA, one strand shown
Procedure, shortened: as §1

SPIB = SPIB (Homo sapiens, UniProt Q01892 1-262); details: protein: recombinant; tags: N-terminal GST; dsDNA, one strand shown
Procedure, shortened: as §1

ELK3 = molecular target: T6, ELK3 (Homo sapiens, UniProt P41970 1-407); details: protein: recombinant; tags: N-terminal GST; dsDNA, one strand shown
T6 sequence: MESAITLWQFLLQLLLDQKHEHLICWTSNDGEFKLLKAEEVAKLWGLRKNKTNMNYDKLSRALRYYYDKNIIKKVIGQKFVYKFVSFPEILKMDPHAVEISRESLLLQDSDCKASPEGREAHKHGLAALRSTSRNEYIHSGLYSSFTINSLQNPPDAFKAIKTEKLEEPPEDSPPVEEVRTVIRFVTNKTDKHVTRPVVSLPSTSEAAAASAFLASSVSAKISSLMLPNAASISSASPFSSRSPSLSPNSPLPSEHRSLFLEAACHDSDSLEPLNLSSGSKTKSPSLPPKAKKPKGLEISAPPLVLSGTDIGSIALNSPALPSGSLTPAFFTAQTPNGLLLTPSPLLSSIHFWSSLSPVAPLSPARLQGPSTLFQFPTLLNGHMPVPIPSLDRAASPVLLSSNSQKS
Procedure, shortened: as §1

FEV = molecular target: T7, FEV (Homo sapiens, UniProt Q99581 1-238); details: protein: recombinant; tags: N-terminal GST; dsDNA, one strand shown
T7 sequence: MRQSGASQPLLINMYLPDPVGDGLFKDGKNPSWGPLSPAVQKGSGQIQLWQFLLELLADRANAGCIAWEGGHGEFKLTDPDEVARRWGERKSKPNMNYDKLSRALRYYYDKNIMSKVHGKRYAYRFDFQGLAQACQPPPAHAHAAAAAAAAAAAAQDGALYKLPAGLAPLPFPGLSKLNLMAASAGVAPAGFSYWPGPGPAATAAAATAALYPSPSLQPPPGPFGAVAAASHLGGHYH
Procedure, shortened: as §1

ETV5 = ETV5 (Homo sapiens, UniProt P41161 1-510); details: protein: recombinant; tags: N-terminal GST; dsDNA, one strand shown
Procedure, shortened: as §1

HSF1 = HSF1 (Homo sapiens, UniProt Q00613 1-529); details: protein: recombinant; tags: N-terminal GST; chain copies: 3; dsDNA, one strand shown
Procedure, shortened: as §1

SPIC = molecular target: T8, SPIC (Homo sapiens, UniProt Q8N5J4 1-248); details: protein: recombinant; tags: N-terminal GST; dsDNA, one strand shown
T8 sequence: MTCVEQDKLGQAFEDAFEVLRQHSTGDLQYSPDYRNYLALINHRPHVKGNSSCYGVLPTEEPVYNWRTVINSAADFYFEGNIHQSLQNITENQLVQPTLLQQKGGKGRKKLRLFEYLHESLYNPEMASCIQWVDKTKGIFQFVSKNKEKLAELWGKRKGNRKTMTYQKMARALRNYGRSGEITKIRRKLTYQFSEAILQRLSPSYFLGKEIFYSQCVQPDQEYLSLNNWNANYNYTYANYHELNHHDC
Procedure, shortened: as §1

ELF4 = ELF4 (Homo sapiens, UniProt Q99607 1-663); details: protein: recombinant; tags: N-terminal GST; dsDNA, one strand shown
Procedure, shortened: as §1

ELK4 = molecular target: T9, ELK4 (Homo sapiens, UniProt P28324-2 1-405); details: protein: recombinant; tags: N-terminal GST; dsDNA, one strand shown
T9 sequence: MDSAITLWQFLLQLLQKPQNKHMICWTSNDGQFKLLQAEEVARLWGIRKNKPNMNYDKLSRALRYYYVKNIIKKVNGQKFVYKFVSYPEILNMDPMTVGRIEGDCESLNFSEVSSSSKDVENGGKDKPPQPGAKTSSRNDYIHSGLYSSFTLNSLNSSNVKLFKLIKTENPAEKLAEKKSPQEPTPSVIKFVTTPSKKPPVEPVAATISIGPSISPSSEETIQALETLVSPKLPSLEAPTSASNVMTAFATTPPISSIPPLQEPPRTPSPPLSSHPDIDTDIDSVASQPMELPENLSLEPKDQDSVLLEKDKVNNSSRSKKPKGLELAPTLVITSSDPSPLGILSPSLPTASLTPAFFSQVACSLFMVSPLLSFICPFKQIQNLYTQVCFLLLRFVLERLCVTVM
Procedure, shortened: as §1

ETV2 = molecular target: T10, ETV2 (Homo sapiens, UniProt O00321 1-342); details: protein: recombinant; tags: N-terminal GST; dsDNA, one strand shown
T10 sequence: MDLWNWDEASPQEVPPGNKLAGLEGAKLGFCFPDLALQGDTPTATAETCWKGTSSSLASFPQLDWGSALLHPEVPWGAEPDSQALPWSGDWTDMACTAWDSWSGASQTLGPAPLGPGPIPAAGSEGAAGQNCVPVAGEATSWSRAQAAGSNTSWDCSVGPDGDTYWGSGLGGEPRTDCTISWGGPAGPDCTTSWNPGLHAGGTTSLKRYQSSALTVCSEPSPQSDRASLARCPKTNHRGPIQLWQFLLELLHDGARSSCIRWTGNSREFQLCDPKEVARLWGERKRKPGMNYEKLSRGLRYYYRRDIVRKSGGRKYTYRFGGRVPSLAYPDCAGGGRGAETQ
Procedure, shortened: as §1

ELF3 = molecular target: T11, ELF3 (Homo sapiens, UniProt P78545 1-371); details: protein: recombinant; tags: N-terminal GST; dsDNA, one strand shown
T11 sequence: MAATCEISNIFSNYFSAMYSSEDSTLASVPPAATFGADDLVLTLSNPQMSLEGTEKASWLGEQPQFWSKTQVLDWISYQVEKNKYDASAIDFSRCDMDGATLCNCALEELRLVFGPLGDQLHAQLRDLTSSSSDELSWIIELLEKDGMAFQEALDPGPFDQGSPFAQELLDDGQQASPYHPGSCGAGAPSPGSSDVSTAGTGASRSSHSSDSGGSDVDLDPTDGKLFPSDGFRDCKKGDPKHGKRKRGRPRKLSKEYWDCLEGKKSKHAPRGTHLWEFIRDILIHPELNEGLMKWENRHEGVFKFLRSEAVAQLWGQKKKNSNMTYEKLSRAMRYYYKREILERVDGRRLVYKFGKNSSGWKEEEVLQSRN
Procedure, shortened: as §1

CRX = CRX (Homo sapiens, UniProt O43186 1-299); details: protein: recombinant; tags: N-terminal GST; dsDNA, one strand shown
Procedure, shortened: as §1

ETV1 = ETV1 (Homo sapiens, UniProt P50549 1-477); details: protein: recombinant; tags: N-terminal GST; dsDNA, one strand shown
Procedure, shortened: as §1

ETV5, sequence (P41161 whole entry): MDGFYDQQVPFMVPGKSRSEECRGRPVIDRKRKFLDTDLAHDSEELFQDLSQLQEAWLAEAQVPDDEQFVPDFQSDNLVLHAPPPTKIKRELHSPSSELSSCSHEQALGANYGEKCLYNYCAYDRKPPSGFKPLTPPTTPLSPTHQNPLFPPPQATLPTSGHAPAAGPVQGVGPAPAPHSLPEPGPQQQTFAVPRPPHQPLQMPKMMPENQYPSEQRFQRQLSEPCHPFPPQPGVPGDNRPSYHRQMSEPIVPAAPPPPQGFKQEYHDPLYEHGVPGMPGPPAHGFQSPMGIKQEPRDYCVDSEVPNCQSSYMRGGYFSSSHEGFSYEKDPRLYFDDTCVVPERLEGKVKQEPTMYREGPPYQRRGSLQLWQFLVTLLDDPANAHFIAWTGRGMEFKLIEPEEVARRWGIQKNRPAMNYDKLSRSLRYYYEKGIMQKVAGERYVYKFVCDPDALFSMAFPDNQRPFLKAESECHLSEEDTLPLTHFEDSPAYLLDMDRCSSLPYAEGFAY
ETV1, sequence (P50549 whole entry): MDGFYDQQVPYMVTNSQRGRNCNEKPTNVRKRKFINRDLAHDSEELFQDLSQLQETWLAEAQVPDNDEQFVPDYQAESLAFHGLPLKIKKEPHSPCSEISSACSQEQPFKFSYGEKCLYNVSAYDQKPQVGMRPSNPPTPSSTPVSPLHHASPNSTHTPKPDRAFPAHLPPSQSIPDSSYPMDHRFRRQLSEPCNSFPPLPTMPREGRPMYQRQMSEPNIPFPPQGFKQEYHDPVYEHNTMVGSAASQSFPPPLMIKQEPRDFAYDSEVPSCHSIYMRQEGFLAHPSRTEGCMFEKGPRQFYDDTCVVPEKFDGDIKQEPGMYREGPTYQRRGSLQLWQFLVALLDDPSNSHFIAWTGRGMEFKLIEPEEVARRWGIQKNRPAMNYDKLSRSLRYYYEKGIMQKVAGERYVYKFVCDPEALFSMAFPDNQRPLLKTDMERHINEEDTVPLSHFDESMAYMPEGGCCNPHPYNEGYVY
ELF4, sequence (Q99607 whole entry): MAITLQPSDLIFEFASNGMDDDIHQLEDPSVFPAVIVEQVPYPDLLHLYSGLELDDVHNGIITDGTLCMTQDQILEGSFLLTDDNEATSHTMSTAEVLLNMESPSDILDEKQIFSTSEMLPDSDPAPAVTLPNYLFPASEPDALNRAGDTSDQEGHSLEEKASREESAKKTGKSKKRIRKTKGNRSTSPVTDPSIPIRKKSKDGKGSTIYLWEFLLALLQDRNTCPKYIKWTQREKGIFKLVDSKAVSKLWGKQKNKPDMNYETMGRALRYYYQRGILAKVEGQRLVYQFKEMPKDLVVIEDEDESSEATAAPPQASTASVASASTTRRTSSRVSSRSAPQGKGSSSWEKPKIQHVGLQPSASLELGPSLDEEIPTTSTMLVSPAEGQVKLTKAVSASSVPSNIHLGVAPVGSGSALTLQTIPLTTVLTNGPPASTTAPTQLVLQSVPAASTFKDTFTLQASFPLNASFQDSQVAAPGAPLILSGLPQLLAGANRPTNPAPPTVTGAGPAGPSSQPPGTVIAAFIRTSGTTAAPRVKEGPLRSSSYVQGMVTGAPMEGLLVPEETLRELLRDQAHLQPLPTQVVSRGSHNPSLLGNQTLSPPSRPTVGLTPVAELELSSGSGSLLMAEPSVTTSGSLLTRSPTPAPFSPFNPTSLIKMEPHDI
HSF1, sequence (Q00613 whole entry): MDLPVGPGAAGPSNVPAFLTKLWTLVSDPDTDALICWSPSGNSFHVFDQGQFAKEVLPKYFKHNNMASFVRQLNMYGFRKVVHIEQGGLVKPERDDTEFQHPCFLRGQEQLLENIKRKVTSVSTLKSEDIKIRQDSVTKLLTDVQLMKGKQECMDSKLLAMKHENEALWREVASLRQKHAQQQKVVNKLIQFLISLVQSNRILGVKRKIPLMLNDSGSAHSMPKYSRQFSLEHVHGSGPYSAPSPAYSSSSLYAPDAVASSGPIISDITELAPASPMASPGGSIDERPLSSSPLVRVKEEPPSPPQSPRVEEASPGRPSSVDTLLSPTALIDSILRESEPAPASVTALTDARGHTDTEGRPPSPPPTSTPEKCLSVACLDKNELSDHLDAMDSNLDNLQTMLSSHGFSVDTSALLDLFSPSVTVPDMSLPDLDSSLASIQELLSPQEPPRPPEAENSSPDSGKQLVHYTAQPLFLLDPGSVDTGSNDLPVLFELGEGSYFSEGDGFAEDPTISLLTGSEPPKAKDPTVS
SPIB, sequence (Q01892 whole entry): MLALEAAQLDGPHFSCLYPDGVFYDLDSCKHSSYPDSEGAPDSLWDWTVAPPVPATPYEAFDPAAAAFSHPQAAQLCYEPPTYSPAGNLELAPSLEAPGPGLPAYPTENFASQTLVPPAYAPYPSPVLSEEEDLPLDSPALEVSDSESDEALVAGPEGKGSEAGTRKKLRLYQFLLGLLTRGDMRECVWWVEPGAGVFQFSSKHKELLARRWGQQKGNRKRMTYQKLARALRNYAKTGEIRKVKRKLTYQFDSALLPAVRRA
ELF1, sequence (P32519 whole entry): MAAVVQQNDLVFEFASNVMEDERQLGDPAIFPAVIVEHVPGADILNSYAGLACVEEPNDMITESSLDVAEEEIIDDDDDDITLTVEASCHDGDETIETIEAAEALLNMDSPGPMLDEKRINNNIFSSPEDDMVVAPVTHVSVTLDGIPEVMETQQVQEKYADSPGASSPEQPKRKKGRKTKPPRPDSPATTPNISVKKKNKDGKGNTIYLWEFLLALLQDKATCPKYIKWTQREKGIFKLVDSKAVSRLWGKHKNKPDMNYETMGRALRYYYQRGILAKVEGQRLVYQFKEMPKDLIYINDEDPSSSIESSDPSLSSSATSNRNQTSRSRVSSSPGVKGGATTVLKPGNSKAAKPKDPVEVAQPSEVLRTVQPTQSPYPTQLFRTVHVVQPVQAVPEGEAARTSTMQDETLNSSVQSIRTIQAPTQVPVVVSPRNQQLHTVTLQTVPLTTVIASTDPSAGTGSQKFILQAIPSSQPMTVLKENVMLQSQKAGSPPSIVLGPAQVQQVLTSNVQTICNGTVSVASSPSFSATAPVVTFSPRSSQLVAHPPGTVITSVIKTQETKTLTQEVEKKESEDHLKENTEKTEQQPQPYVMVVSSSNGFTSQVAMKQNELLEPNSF
CRX, sequence (O43186 whole entry): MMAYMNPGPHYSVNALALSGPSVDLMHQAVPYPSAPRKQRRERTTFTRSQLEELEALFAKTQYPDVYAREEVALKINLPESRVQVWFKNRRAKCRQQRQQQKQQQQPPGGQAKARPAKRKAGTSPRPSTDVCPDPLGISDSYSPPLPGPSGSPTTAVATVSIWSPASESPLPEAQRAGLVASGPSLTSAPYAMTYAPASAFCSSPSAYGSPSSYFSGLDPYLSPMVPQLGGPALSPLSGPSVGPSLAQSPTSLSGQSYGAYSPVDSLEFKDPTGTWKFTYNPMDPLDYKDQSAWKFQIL

For AACATA, the binding signal (FLI1) was 1.23 fold enrichment (6-mer frequency, TF over GST control), the binding signal (ELK1) was 1.26 fold enrichment (6-mer frequency, TF over GST control) and the binding signal (GABPA) was 1.29 fold enrichment (6-mer frequency, TF over GST control). The binding signal (ERG) was 1.26 fold enrichment (6-mer frequency, TF over GST control), the binding signal (ELF1) was 1.28 fold enrichment (6-mer frequency, TF over GST control) and the binding signal (EHF) was 1.31 fold enrichment (6-mer frequency, TF over GST control). For the same sequence, the binding signal (SPI1) was 1.21 fold enrichment (6-mer frequency, TF over GST control), the binding signal (SPIB) was 1.22 fold enrichment (6-mer frequency, TF over GST control) and the binding signal (ELK3) was 1.25 fold enrichment (6-mer frequency, TF over GST control). For the same sequence, the binding signal (FEV) was 1.2 fold enrichment (6-mer frequency, TF over GST control), the binding signal (ETV5) was 1.31 fold enrichment (6-mer frequency, TF over GST control) and the binding signal (HSF1) was 1.36 fold enrichment (6-mer frequency, TF over GST control). For the same sequence, the binding signal (SPIC) was 1.37 fold enrichment (6-mer frequency, TF over GST control), the binding signal (ELF4) was 1.3 fold enrichment (6-mer frequency, TF over GST control) and the binding signal (ELK4) was 1.16 fold enrichment (6-mer frequency, TF over GST control). The binding signal (ETV2) was 1.38 fold enrichment (6-mer frequency, TF over GST control), the binding signal (ELF3) was 1.36 fold enrichment (6-mer frequency, TF over GST control) and the binding signal (CRX) was 1.3 fold enrichment (6-mer frequency, TF over GST control). The binding signal (ETV1) was 1.21 fold enrichment (6-mer frequency, TF over GST control).
